PubChem BioAssay AID568 (Sanford-Burnham Center for Chemical Genomics, 2006)
Among all 83,000 compounds or so, fewer than 10 were called active. No rule for the calls is given here. Only a sample is shown. Potency and affinity values are given separately.

Each compound was assayed against Heat shock cognate 71 kDa protein (Homo sapiens) (UniProt P11142) (assay: small molecules displacing fluorescent ligand from Hsc70 – biochemical, fluorescence polarization, primary screen (AID 568)). Settings: mP, at 20 µM, active compounds read high.
Sequence of Heat shock cognate 71 kDa protein (Homo sapiens) (P11142 whole entry, looked up): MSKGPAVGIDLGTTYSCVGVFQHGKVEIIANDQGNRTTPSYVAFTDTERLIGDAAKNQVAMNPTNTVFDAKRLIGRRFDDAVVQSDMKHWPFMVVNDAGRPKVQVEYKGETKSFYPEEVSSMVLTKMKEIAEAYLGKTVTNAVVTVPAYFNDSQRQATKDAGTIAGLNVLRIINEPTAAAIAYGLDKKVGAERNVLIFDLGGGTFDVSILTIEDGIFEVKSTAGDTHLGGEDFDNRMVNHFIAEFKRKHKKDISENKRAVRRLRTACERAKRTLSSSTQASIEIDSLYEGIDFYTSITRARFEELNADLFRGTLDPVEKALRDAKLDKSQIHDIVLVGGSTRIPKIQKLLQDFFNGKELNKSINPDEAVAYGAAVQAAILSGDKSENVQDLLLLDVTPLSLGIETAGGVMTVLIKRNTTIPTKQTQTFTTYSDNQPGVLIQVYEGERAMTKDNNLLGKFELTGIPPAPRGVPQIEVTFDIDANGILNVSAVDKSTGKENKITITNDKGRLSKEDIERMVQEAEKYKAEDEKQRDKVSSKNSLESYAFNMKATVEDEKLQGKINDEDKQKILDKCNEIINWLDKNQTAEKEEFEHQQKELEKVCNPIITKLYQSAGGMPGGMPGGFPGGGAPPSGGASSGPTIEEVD
Sequence of Heat shock cognate 71 kDa protein (Homo sapiens) (P11142 whole entry, looked up): as above

SMILES | displacement
CCOC(=O)c1sc(=S)n(-c2ccccc2OC)c1N | 4.2% (inactive)
COc1ccc(N(CC(=O)Nc2cc(OC)ccc2OC)S(=O)(=O)c2c(C)nn(C)c2C)cc1 | -0.1% (inactive)
Oc1c(Cl)cc(Cl)c2c1NCCC2 | 1% (inactive)
Oc1c(Cl)cc(Cl)cc1Sc1cc(Cl)cc(Cl)c1O | 11.6% (inactive)
NC(=O)CSc1nnc(Cc2ccc3c(c2)OCO3)n1C1CCCCC1 | -4.2% (inactive)
COc1cccc(Nc2c(F)c(F)c(F)c(F)c2C(=O)O)c1 | 3.7% (inactive)
CC1(C)CC(=O)C2=C(C1)OC(N)=C(C#N)C21C(=O)N(Cc2ccccc2Cl)c2ccccc21 (stereo not given) | -38.5% (inactive)
O=C(CSc1nc(-c2ccco2)cc(C(F)(F)F)n1)NC1CCCCCCC1 | -4.2% (inactive)
Cc1ccc2c(c1)N(Cc1ccc3c(c1)OCO3)C(=O)C(C)O2 (stereo not given) | -2.1% (inactive)
O=C(Cn1cnc2c(nnn2Cc2ccccc2)c1=O)N1CCCc2ccccc21 | 2% (inactive)
CC(=O)NCCc1ccc(S(=O)(=O)NC2OC(=O)c3ccccc32)cc1 (stereo not given) | -3.3% (inactive)
CC1(C)Cc2c(c(N3CCOCC3)nc3sc4c(=O)[nH]cnc4c23)CS1 | -5% (inactive)
C=CCN1C(=O)C2C(C(=O)NCc3ccccc3)C3C=CC2(O3)C1C(=O)NC(C)(C)C (stereo not given) | -3.6% (inactive)
O=C1CCCCCN1CSc1nc2ccccc2s1 | 5.1% (inactive)
CCOC(=O)N1CCN(C(=O)CN(c2ccc3c(c2)OCO3)S(C)(=O)=O)CC1 | 0.1% (inactive)
Oc1ccccc1-c1cc(-c2ccco2)[nH]n1 | 1.3% (inactive)
CC(=O)Nc1ccc(S(=O)(=O)N(C)CC(=O)Nc2ccccc2N2CCOCC2)cc1 | -0.5% (inactive)
COc1ccc(-c2nc(CS(=O)CC(=O)NCc3cccnc3)c(C)o2)cc1 (stereo not given) | 1.8% (inactive)
Cc1ccc(C)c(N(CC(=O)NC2CCCC2)C(=O)CCCC(=O)Nc2ccccn2)c1 | 4.6% (inactive)
CN1CCc2c(sc3c2C(=O)NC(/C=C/c2ccco2)N3)C1 (stereo not given) | 5.2% (inactive)

SMILES | displacement
CCOc1c(Cl)cc(C(=O)NCCN2CCCCC2)cc1Cl | -10.7% (inactive)
Cc1ccccc1NC(=O)Cn1cccc1 | -0.7% (inactive)
Cc1ccc(-c2nn3c(-c4ccco4)nnc3c3ccccc23)cc1S(=O)(=O)NCC1CCCO1 (stereo not given) | 1% (inactive)
CC1CC(C)CN(CCCNC(=O)C2CCN(S(=O)(=O)N3CCCCC3)CC2)C1 (stereo not given) | -3.8% (inactive)
O=C(Nc1ccc(-c2nc3ccccc3[nH]2)cc1)c1ccco1 | -7.1% (inactive)
CC(C)N(C#N)c1nc(N2CCOCC2)nc(N2CCOCC2)n1 | 9.4% (inactive)
CC1=C(C(=O)N(C)CCC#N)C2(CCCCC2)OC1=O | -1.4% (inactive)
O=C(NC(Cc1ccccc1)c1nc2ccccc2[nH]1)C1CC(=O)N(c2ccc3c(c2)OCCO3)C1 (stereo not given) | -10.1% (inactive)
Cc1ccc(C(=O)Nc2cc(=O)n(C)c(=O)n2C)o1 | 5.3% (inactive)
O=C(CCCn1c(=S)[nH]c2cc3c(cc2c1=O)OCO3)N1CCN(c2ccccn2)CC1 | -4.4% (inactive)
Cc1cnc(NC(=O)c2cc3c(C)nn(-c4ccccc4)c3s2)s1 | -5.6% (inactive)
CC1CCN(C(=O)c2cc(-c3ccccc3O)on2)CC1 | -5% (inactive)
CCOC(=O)C1CCCN(CCC(=O)Nc2ccc(C)cc2)C1 (stereo not given) | -2.2% (inactive)
CCCCN(C(=O)CNC(=O)c1ccco1)C(C(=O)NC1CCCC1)c1ccc(OC)cc1 (stereo not given) | 2.3% (inactive)
O=C(Nc1ccc(F)c(F)c1)c1cccnc1 | -5.4% (inactive)
Cc1cc(C(=O)CN2C(=O)NC(c3ccccc3)(c3ccccc3)C2=O)c(C)n1Cc1ccccc1 | -22.9% (inactive)
Cc1nnc(SCC(=O)Nc2ccc(S(=O)(=O)N3CCCCC3)cc2)s1 | -3.1% (inactive)
CN(C)S(=O)(=O)c1ccc(NC(=O)c2c(F)cccc2Cl)cc1 | -2.2% (inactive)
Cc1c(C(=O)OCC(=O)N2c3ccccc3CC2C)oc2ccccc12 (stereo not given) | -0.6% (inactive)
O=C(NCCN1CCOCC1)Nc1ccc(Cl)cc1Cl | -6.7% (inactive)
